According to PubChem BioAssay:
Entries with a potency or affinity are not part of this list. Results filed as inconclusive are left out. Active and inactive are the calls of the source.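 The calls were made as follows, unless noted: active = a dose-response fit showing signal loss, with half-maximal concentration no higher than twice the top tested dose; inconclusive = flat fit between 30% and 70% signal loss, or poor fit; inactive = the rest.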

What was measured:
[1] = fungal growth arrest, C. neoformans – Alamar Blue, cherry-picks, dose response (AID 686998;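 active = falling signal with fitted half-maximal potency no higher than twice the top valid tested dose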)
[2] = viability loss in HepG2 hepatoma cells – cell-based, cherry-picks, set 2, cytotoxicity control, dose response (AID 687002)
[3] = viability loss in HeLa cells – cell-based, ATP luminescence, cherry-pick samples, cytotoxicity control, dose response (AID 687004;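 active = a fitted half-maximal concentration no higher than twice the top valid tested dose, with signal falling as cells die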;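 also: 0% = neutral control median and -100% = staurosporine 10 µM control median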)
[4] = C. neoformans lysis by adenylate kinase leakage – AK release luminescence, cherry-picks, dose response (AID 687000;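 active = fitted dose curve reaches 40% lysis signal rise at or below the highest valid concentration tested for that sample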;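 also: luminescent detection of adenylate kinase leaking from lysed yeast; 0% = median neutral control signal and 100% = double that signal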)
[5] = RMG-1 ovarian cancer cell viability loss – cherry-pick, dose response (AID 687029;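 active = signal drop whose fitted half-maximal concentration is at most twice the top valid dose, in every test run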;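 also: cells exposed to compound for 96 hours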)
[6] = IOSE-T80 viability loss, PAX8-independent line – cell-based, cherry-pick, selectivity assay for PAX8 inhibitor project, dose response (AID 687032;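 active = fitted half-maximal concentration for viability loss no higher than twice the top valid dose, in every repeat run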;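 also: cells exposed to compound for 96 h before reading; 0% = neutral control wells and -100% = 2 µM mitoxantrone kill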)
[7] = CMV-driven luciferase expression suppression in HEK293 – cell-based, luminescence, dry powder, counter-screen for Pax8 inhibitor project, dose response (AID 743020;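 active = signal-lowering compounds whose fitted half-maximal concentration is at or below twice the top tested dose in every run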;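 also: HEK293 cells stably expressing the CMV luciferase reporter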)
[8] = general cell-killing toxicity readout – plate reader, dry powder samples, cytotoxicity control for PAX8 inhibitor project, dose response (AID 743021; call rule not given here)
[9] = IGROV1 cell killing – plate reader, dry powder samples, PAX8 inhibitor project, dose response (AID 743043; call rule not given here;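 also: more negative means fewer viable cells or more cytotoxicity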)
[10] = OVCAR-3 cell viability loss – plate reader, dry powder samples, PAX8 inhibitor project, dose response (AID 743044; call rule not given here); details: max activity: at 35 µM, stronger effect = lower value unless noted
[11] = toxicity toward immortalized ovarian surface epithelium – cell-based, plate reader, dry powder samples, cytotoxicity control for PAX8 inhibitor project, dose response (AID 743045; call rule not given here;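 also: 0% = neutral control median and -100% = positive control median; more negative values mean more cell killing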)
[12] = OVCAR8 cell viability loss – plate reader, dry powder samples, PAX8 project, dose response (AID 743197; call rule not given here)

Measured: max activity

O=C(NCCN1CCCCC1)[C@H]1N[C@H]2c3ccc(-c4ccncc4)c(=O)n3C[C@H]2[C@@H]1CO
inactive: [1] | [2] | [3]

CC(C)NC(=O)Nc1ccc2c(c1)CC(=O)N([C@@H](C)CO)C[C@@H](C)[C@H](CN(C)C(=O)Nc1ccc3c(c1)OCO3)O2
inactive: [1] | [2] | [3]

C[C@@H]1CCCCO[C@@H](CN(C)C(=O)Nc2cccc3ccccc23)[C@@H](C)CN([C@H](C)CO)C(=O)c2cc(NS(=O)(=O)c3ccccc3)ccc2O1
inactive: [1] | [2] | [3]

CC(C)CC#Cc1cnc2c(c1)C(=O)N([C@H](C)CO)C[C@H](C)[C@H](CN(C)C(=O)c1cccnc1)O2
inactive: [1] | [2] | [3]

Cc1ccccc1NC(=O)C(=O)NCCCN1CCCC1=O
inactive: [1] | [2] | [3]

C[C@H](CO)N1C[C@H](C)[C@@H](CN(C)C(=O)c2ccncc2)OCCCC[C@H](C)Oc2ccc(NC(=O)Cc3ccccc3)cc2C1=O
inactive: [1] | [2] | [3]

Cc1noc(C)c1S(=O)(=O)Nc1ccc2c(c1)CC(=O)N([C@H](C)CO)C[C@H](C)[C@@H](CN(C)S(=O)(=O)c1cn(C)cn1)O2
inactive: [1] | [2] | [3]

C[C@H](CO)N1C[C@H](C)[C@@H](CN(C)Cc2ccc(-c3ccccc3)cc2)Oc2ccc(NC(=O)Nc3ccc(C(F)(F)F)cc3)cc2C1=O
inactive: [1] | [2] | [3]

COCCN1C(=S)N[C@@H](c2ccccc2)C(C(=O)OC)=C1C
inactive: [1] | [2] | [3]

Cc1cccc(-c2ccc([C@H]3[C@H](CO)N4CCCCN(C(=O)c5ccc6c(c5)OCO6)C[C@@H]34)cc2)c1
inactive: [1] | [2] | [3]

COCCNC(=O)C[C@H]1C[C@@H]2c3cc(NC(=O)C4CCC4)ccc3O[C@@H]2[C@H](CO)O1
inactive: [1] | [2] | [3]

CNC[C@@H]1OCCCC[C@@H](C)Oc2ccc(NS(=O)(=O)c3ccc(Cl)cc3)cc2C(=O)N([C@H](C)CO)C[C@H]1C
inactive: [1] | [2] | [3]

Cc1ccc(NC(=O)N2CCCC2C(=O)Nc2c(C)cc(C)cc2C)cc1 (centres undefined)
inactive: [1] | [2] | [3]

O=C(Nc1ccccc1N1CCOCC1)c1cccc([N+](=O)[O-])c1
inactive: [1] | [2] | [3]

C[C@H]1CN([C@@H](C)CO)C(=O)c2cccc(NS(=O)(=O)c3ccc(Cl)cc3)c2O[C@@H]1CN(C)CC1CC1
inactive: [1] | [2] | [3]

CC(C)NC(=O)N[C@H]1CC[C@@H](CCNC(=O)C2CC2)O[C@H]1CO
inactive: [1] | [2] | [3]

CCCC(=O)Nc1ccc2c(c1)C(=O)N(C)C[C@H](OC)[C@@H](C)CN(C(=O)c1cccnc1)[C@H](C)CO2
inactive: [1] | [2] | [3]

Cc1cccc(NC(=S)NN(Cc2ccccc2)c2ccccc2)c1C
inactive: [4] | [2]

Cc1noc(C)c1NC(=O)Nc1ccc2c(c1)C(=O)N([C@@H](C)CO)C[C@H](C)[C@H](CN(C)S(=O)(=O)c1ccc(Cl)cc1)O2
inactive: [1] | [2] | [3]

COc1cccc(S(=O)(=O)N(C)C[C@@H]2OCc3ccccc3-c3ccccc3C(=O)N([C@@H](C)CO)C[C@@H]2C)c1
inactive: [1] | [2] | [3] | [5] | [6] | [7] | [8] | [9] | [10] -40.1% [at 8 µM, stronger effect = lower value] | [11] | [12]

C[C@@H]1CN([C@@H](C)CO)C(=O)Cc2cc(NS(=O)(=O)c3ccccc3)ccc2O[C@@H]1CN(C)Cc1ccc(Cl)c(Cl)c1
inactive: [4] | [2]

CCOC(=O)NCc1ccc2[nH]c(C)cc2c1
inactive: [4] | [2] | [3]

CCN(Cc1ccccc1)C(=O)COc1ccccc1
inactive: [1] | [2] | [3]

COc1ccc(NC(=O)N(C)C[C@@H]2OCCCC[C@@H](C)Oc3ccc(NC(=O)Nc4ccc5c(c4)OCO5)cc3C(=O)N([C@@H](C)CO)C[C@H]2C)cc1
inactive: [1] | [2] | [3]

Cc1noc(C)c1S(=O)(=O)Nc1ccc2c(c1)C(=O)N([C@@H](C)CO)C[C@@H](C)[C@@H](CN(C)Cc1ccccc1)OCCCC[C@H](C)O2
inactive: [1] | [2] | [3]

O=C(CN(c1ccc(F)cc1)S(=O)(=O)c1ccccc1)NCCSC1CCCCC1
inactive: [4] | [2] | [3]

CN1CCN(CCCNC(=O)c2ccc(/C=C3\Oc4ccccc4N(Cc4ccccc4F)C3=O)cc2)CC1
inactive: [4] | [2]

Cc1ccc(N(C(=O)C2CCC(=O)N2)C2(C(=O)NC3CCCC3)CCCCC2)cc1 (centres undefined)
inactive: [4] | [2] | [3]
